Growth inhibition data for 10 compounds are collected here from PubChem BioAssay (NCI).

The panel holds about 79,000 compounds, 15% with a hit somewhere; the sample as a whole holds those more often. Unmarked numbers belong to inactive results. Activity calls are given as the source filed them. No stated cut-off is given here; in the data, active means growth inhibition above about 70%; inactive means the rest.

The nature of test [1]: NCI Yeast Anticancer Drug Screen. Data for the rad50 strain (AID 155).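 Further: 0% = growth of vehicle-only cultures of the same strain.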 The note with it: S. cerevisiae rad50 strain growth inhibition, active compounds read high. An outline of the steps: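 Genetically altered yeast (DNA repair pathway); compound treatment; growth inhibition vs vehicle ctrl.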
Test [2] in a line: NCI Yeast Anticancer Drug Screen. Data for the mec2-1 strain (AID 157). The note with it: S. cerevisiae mec2-1 strain, active compounds read high. The gist of the method:
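Vehicle-treated cultures served as reference for growth inhibition of compound-exposed mec2-1 yeast.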

Test [3] in a line: NCI Yeast Anticancer Drug Screen. Data for the sgs1 mgt1 strain (AID 161).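 Further: 0% = growth of cultures given vehicle only.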 The conditions noted are these: S. cerevisiae sgs1 mgt1 strain, active compounds read high. The gist of the method:
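Read-out: growth inhibition vs vehicle controls. Cells: mutant yeast strain deficient in DNA damage repair.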

A short description of test [4]: NCI Yeast Anticancer Drug Screen. Data for the cln2 rad14 strain (AID 165).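 Further: 0% = growth equal to vehicle treated cultures.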 The note with it: S. cerevisiae cln2 rad14 strain, active compounds read high. The gist of the method:
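Each compound was tested on cln2 rad14 yeast. Inhibition of growth was calculated against vehicle-exposed controls.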

Test [5] can be described thus: NCI Yeast Anticancer Drug Screen. Data for the bub3 strain (AID 167). The note with it: S. cerevisiae bub3 mutant strain, active compounds read high. The gist of the method: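 Yeast carrying a defined mutation is treated with each compound, and growth is compared with that of vehicle-exposed cells to give inhibition.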
Test [6] in a line: NCI Yeast Anticancer Drug Screen. Data for the mlh1 rad18 strain (AID 175). The note with it: S. cerevisiae mlh1 rad18 strain growth inhibition, active compounds read high. An outline of the steps:
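Vehicle-treated cultures served as the reference for growth inhibition in a yeast strain carrying DNA damage repair alterations exposed to each compound.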

[7] abbreviates: at 5.0 µM (retest, dose inferred, filed as 0.5).
The mark [8] stands for this setting: at 50.0 µM (retest, dose inferred, filed as 5.0).

As for `Cc1ccccc1NC(=O)C1C(=O)N(c2ccccc2C)C(=O)/C1=N/O` (stereo not given), the growth inhibition is -21% in test [1] (setting [7]); 3% in test [1] (setting [8]); -21.4% in test [1] (at 50.0 µM); 3% in test [2] (setting [7]); 4% in test [2] (setting [8]); 2.95% in test [2] (at 50.0 µM). Moreover, the growth inhibition was -4% in test [3] (setting [7]); -19% in test [3] (setting [8]); -4.55% in test [3] (at 50.0 µM); -6% in test [4] (setting [7]); 6% in test [4] (setting [8]); -26.6% in test [4] (at 50.0 µM). Further, the growth inhibition was 0% in test [5] (setting [7]); 1% in test [5] (setting [8]); -5.25% in test [5] (at 50.0 µM); -1% in test [6] (setting [7]); -2% in test [6] (setting [8]); 3.65% in test [6] (at 50.0 µM).

As to `O=C(O)c1ccc([N+](=O)[O-])cc1.[Ag]`, the growth inhibition in test [1] (setting [7]) was 99% (active); in test [1] (setting [8]), 99% (active); in test [1] (at 50.0 µM) it was 98.8% (active); in test [2] (setting [7]), 100% (active); in test [2] (setting [8]), 99% (active); in test [2] (at 50.0 µM) it was 99.3% (active). Further, the growth inhibition in test [3] (setting [7]) is 99% (active); in test [3] (setting [8]), 99% (active); in test [3] (at 50.0 µM), 99.5% (active); in test [4] (setting [7]), 99% (active); in test [4] (setting [8]) it was 99% (active); in test [4] (at 50.0 µM), 98.9% (active). In addition, the growth inhibition in test [5] (setting [7]) is 99% (active); in test [5] (setting [8]), 99% (active); in test [5] (at 50.0 µM), 99.2% (active); in test [6] (setting [7]) it was 99% (active); in test [6] (setting [8]), 99% (active); in test [6] (at 50.0 µM) it was 99.2% (active).

`COc1ccc(NC(=O)CCC(=O)C(C)C(=O)c2ccccc2)cc1` (stereo not given): the growth inhibition in test [1] (setting [7]) was 0%; in test [1] (setting [8]), -1%; in test [1] (at 50.0 µM), 59.8%; in test [2] (setting [7]), -1%; in test [2] (setting [8]), 3%; in test [2] (at 50.0 µM) it was 16.2%. The growth inhibition is 14% in test [3] (setting [7]); 0% in test [3] (setting [8]); 26.8% in test [3] (at 50.0 µM); -1% in test [4] (setting [7]); 10% in test [4] (setting [8]); 49.2% in test [4] (at 50.0 µM). Moreover, the growth inhibition is 0% in test [5] (setting [7]); 21% in test [5] (setting [8]); 21.6% in test [5] (at 50.0 µM); -2% in test [6] (setting [7]); 6% in test [6] (setting [8]); 24.3% in test [6] (at 50.0 µM).

On to `COc1ccc(/C=C(\C(=O)c2ccc(O)cc2)c2ccccc2)cc1OC`, for which the growth inhibition in test [1] (setting [7]) is -5%; in test [1] (setting [8]) it was 97% (active); in test [1] (at 50.0 µM), 98.5% (active); in test [2] (setting [7]) it was -9%; in test [2] (setting [8]), 97% (active); in test [2] (at 50.0 µM), 98% (active). Further, the growth inhibition is 2% in test [3] (setting [7]); 98% (active) in test [3] (setting [8]); 96.2% (active) in test [3] (at 50.0 µM); -5% in test [4] (setting [7]); 99% (active) in test [4] (setting [8]); 93.7% (active) in test [4] (at 50.0 µM). The growth inhibition is -4% in test [5] (setting [7]); 98% (active) in test [5] (setting [8]); 97.1% (active) in test [5] (at 50.0 µM); 0% in test [6] (setting [7]); 99% (active) in test [6] (setting [8]); 97.5% (active) in test [6] (at 50.0 µM).

Consider `CCCCCCCCCCCCCCCCCC[N+]1(C)CCC[N+](C)(CCCCCCCCCCCCCCCCCC)CC1` (stereo not given), for which the growth inhibition in test [1] (setting [7]) was 2%; in test [1] (setting [8]), 26%; in test [1] (at 50.0 µM) it was 41.8%; in test [2] (setting [7]), -3%; in test [2] (setting [8]), 17%; in test [2] (at 50.0 µM), 83.4% (active). Moreover, the growth inhibition is 2% in test [3] (setting [7]); 53% in test [3] (setting [8]); 47% in test [3] (at 50.0 µM); 0% in test [4] (setting [7]); 3% in test [4] (setting [8]); 7.9% in test [4] (at 50.0 µM). The growth inhibition in test [5] (setting [7]) was 0%; in test [5] (setting [8]), 77% (active); in test [5] (at 50.0 µM), 50.6%; in test [6] (setting [7]) it was 2%; in test [6] (setting [8]) it was 24%; in test [6] (at 50.0 µM) it was 84% (active).

On to `CCc1ccccc1NC(=O)C(C#N)C1=C(Cl)C(=O)c2ccccc2C1=O` (stereo not given), for which the growth inhibition was 53% in test [1] (setting [7]); 98% (active) in test [1] (setting [8]); 97.2% (active) in test [1] (at 50.0 µM); 71% (active) in test [2] (setting [7]); 98% (active) in test [2] (setting [8]); 98.7% (active) in test [2] (at 50.0 µM). The growth inhibition is 51% in test [3] (setting [7]); 98% (active) in test [3] (setting [8]); 97.3% (active) in test [3] (at 50.0 µM); 20% in test [4] (setting [7]); 98% (active) in test [4] (setting [8]); 50.9% in test [4] (at 50.0 µM). The growth inhibition is 94% (active) in test [5] (setting [7]); 98% (active) in test [5] (setting [8]); 97.3% (active) in test [5] (at 50.0 µM); 44% in test [6] (setting [7]); 97% (active) in test [6] (setting [8]); 98.1% (active) in test [6] (at 50.0 µM).

In the case of `CC(C)c1cc(O)c(C(C)(C)C)cc1Cl`, the growth inhibition in test [1] (setting [7]) is -1%; in test [1] (setting [8]), 15%; in test [1] (at 50.0 µM), 74.5% (active); in test [2] (setting [7]), 2%; in test [2] (setting [8]), 38%; in test [2] (at 50.0 µM), 77.2% (active). The growth inhibition is -1% in test [3] (setting [7]); 24% in test [3] (setting [8]); 77.3% (active) in test [3] (at 50.0 µM); 4% in test [4] (setting [7]); 45% in test [4] (setting [8]); 72.5% (active) in test [4] (at 50.0 µM). The growth inhibition in test [5] (setting [7]) was -11%; in test [5] (setting [8]), 30%; in test [5] (at 50.0 µM), 76.6% (active); in test [6] (setting [7]), 3%; in test [6] (setting [8]) it was 47%; in test [6] (at 50.0 µM), 86.8% (active).

In the case of `c1ccc(-c2c[nH]c(-c3ccccc3)c2-c2ccccc2)cc1`, the growth inhibition in test [1] (setting [7]) was 1%; in test [1] (setting [8]) it was 90% (active); in test [1] (at 50.0 µM), 95.2% (active); in test [2] (setting [7]), -13%; in test [2] (setting [8]), 93% (active); in test [2] (at 50.0 µM) it was 95.1% (active). Further, the growth inhibition in test [3] (setting [7]) was -15%; in test [3] (setting [8]), 94% (active); in test [3] (at 50.0 µM) it was 93.3% (active); in test [4] (setting [7]), -4%; in test [4] (setting [8]), 80% (active); in test [4] (at 50.0 µM), 95% (active). In addition, the growth inhibition in test [5] (setting [7]) is 7%; in test [5] (setting [8]) it was 92% (active); in test [5] (at 50.0 µM), 83.4% (active); in test [6] (setting [7]) it was 18%; in test [6] (setting [8]), 94% (active); in test [6] (at 50.0 µM), 96.8% (active).

Consider `Cc1ccc(-n2c(CSc3ccc(Cl)cc3)nnc2SCc2nc3ccccc3[nH]2)cc1`, for which the growth inhibition in test [1] (setting [7]) is -22%; in test [1] (setting [8]) it was 8%; in test [1] (at 50.0 µM), 46.9%; in test [2] (setting [7]) it was -16%; in test [2] (setting [8]), -9%; in test [2] (at 50.0 µM), 73.1% (active). In addition, the growth inhibition is -28% in test [3] (setting [7]); 7% in test [3] (setting [8]); 42.7% in test [3] (at 50.0 µM); -4% in test [4] (setting [7]); 5% in test [4] (setting [8]); 70.5% (active) in test [4] (at 50.0 µM). Also, the growth inhibition in test [5] (setting [7]) is 1%; in test [5] (setting [8]), -3%; in test [5] (at 50.0 µM), 3.9%; in test [6] (setting [7]), 2%; in test [6] (setting [8]) it was -4%; in test [6] (at 50.0 µM), 66.6%.

For `CC(O)(CO)CC(C)(O)CO` (stereo not given), the growth inhibition was -2% in test [1] (setting [7]); -10% in test [1] (setting [8]); 12.9% in test [1] (at 50.0 µM); 3% in test [2] (setting [7]); -6% in test [2] (setting [8]); -7.2% in test [2] (at 50.0 µM). Also, the growth inhibition in test [3] (setting [7]) is -1%; in test [3] (setting [8]), -9%; in test [3] (at 50.0 µM), 1.8%; in test [4] (setting [7]) it was -2%; in test [4] (setting [8]) it was -14%; in test [4] (at 50.0 µM) it was 77% (active). Also, the growth inhibition in test [5] (setting [7]) was 2%; in test [5] (setting [8]) it was -1%; in test [5] (at 50.0 µM), -1.05%; in test [6] (setting [7]), 1%; in test [6] (setting [8]), -11%; in test [6] (at 50.0 µM), -7.45%.
